# Compound activity: PubChem, several laboratories
# KLF5 inh – inhibitors of KLF5 expression; 290,000 compounds, 0.23% hits; AID 1700; DLD-1 KLF5 promoter-luciferase reporter, luminescence; inhibition, % at 5 µM;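 active means inhibition above a per-plate limit of that plate's mean compound inhibition plus 3 SD, cut at about 60% in these data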;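 further: higher means less KLF5 promoter-driven luciferase light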
# 697 NFkB inh – inhibitors of the PMA/ionomycin-induced NF-kB reporter in 697 B cells; AID 435022; inhibition, % at 4 µM; 697 B-cell NF-kB luciferase reporter, 16 h; 330,000 compounds, 0.33% hits; in the data active means inhibition above about 35%
# aSyn 5UTR inh – MLPCN primary screen, SNCA 5' untranslated region; alpha-synuclein 5'UTR reporter, inhibitor activity; inhibition, % (tested at 7.5 µM); 300,000 compounds, 0.82% hits; AID 1813; in the data active means inhibition above about 60%;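 further: H4 neuroglioblastoma cells stably carrying SNCA 5'UTR luciferase fusion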
# Jurkat NFkB inh – inhibitors of the PMA/ionomycin-induced NF-kB reporter in Jurkat cells. PMA/ionomycin-induced NF-kB luciferase reporter, luminescence. inhibition, % at 4 µM. 330,000 compounds, 0.53% hits; in the data active means inhibition above about 50%
# Gli-Sufu block – blocks Gli-Sufu signaling in a luciferase reporter; Sufu-KO-LIGHT fibroblasts, Gli luciferase reporter luminescence; inhibition, % at 5 µM; 340,000 compounds, 0.74% hits; AID 588413;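 active means inhibition above about 55%, limit read from the data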
# Mdm2 MdmX PPI – human Mdm2/MdmX binding inhibition; SaOS-2 split-luciferase Mdm2/MdmX complementation, luminescence; O15151+Q00987; 330,000 compounds, 3% hits; inhibition, % at 8 µM;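 active means inhibition of at least 50% at 8 µM in the primary screen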
# Target sequence (O15151 whole entry, looked up): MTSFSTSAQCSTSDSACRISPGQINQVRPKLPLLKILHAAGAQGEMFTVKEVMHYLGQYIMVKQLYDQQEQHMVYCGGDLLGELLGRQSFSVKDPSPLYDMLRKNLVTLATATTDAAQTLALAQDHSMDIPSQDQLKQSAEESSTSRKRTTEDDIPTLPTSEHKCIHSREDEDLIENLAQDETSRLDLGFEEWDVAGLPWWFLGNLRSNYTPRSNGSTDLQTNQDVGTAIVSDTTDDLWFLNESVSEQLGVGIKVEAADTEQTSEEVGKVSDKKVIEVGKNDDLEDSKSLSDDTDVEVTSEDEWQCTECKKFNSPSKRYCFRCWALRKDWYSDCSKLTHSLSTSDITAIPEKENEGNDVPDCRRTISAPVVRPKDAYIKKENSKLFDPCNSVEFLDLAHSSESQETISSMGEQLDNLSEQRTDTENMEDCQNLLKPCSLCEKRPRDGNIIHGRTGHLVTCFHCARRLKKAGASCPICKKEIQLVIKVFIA
# Target sequence (Q00987 whole entry, looked up): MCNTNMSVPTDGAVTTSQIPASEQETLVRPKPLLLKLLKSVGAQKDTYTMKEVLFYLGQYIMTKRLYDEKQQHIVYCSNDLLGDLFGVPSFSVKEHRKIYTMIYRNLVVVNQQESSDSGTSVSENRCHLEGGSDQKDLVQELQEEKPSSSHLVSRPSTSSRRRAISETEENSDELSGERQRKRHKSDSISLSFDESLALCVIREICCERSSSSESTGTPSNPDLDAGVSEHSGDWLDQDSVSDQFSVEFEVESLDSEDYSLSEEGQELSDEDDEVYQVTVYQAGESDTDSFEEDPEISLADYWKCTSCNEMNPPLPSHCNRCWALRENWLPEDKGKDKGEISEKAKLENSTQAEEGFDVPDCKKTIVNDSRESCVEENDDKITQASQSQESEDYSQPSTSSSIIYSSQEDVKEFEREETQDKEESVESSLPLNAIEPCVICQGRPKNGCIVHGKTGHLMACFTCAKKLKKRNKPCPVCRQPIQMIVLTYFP
# Gli-Sufu confirm – confirmation of Gli-SUFU pathway antagonists | shares compounds with Gli-Sufu block | Sufu-KO-LIGHT cells, Gli luciferase reporter, luminescence | inhibition, % at 5 µM | 2,500 compounds, 40% hits;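 active means mean inhibition at 5 µM reaching about 45%, limit read from the data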
# SufuKO cytotox – cytotoxicity counter-screen for Gli-SUFU antagonists; shares compounds with Gli-Sufu block; Sufu-KO-LIGHT cells cytotoxicity, ATP luminescence; cytotoxicity, % at 5 µM; 2,500 compounds, 32% hits; AID 651994;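 active means mean cytotoxicity at 5 µM above about 25%, limit read from the data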;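 further: cells exposed to compound overnight for roughly 16 to 18 hours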
# Wnt3a counter – Wnt3a reporter inhibition counter-screen; AID 651995; Wnt-LIGHT cells, Wnt3a-driven luciferase reporter, luminescence; shares compounds with Gli-Sufu block; inhibition, % at 6.25 µM; 2,500 compounds, 20% hits;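 active means mean inhibition above about 25%, limit read from the data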
# Hits are given with their value; n = inactive; x = no result given. The list is not random: actives were taken first. Their share in the collection is about 4.1%.
SMILES,KLF5 inh,697 NFkB inh,aSyn 5UTR inh,Jurkat NFkB inh,Gli-Sufu block,Mdm2 MdmX PPI,Gli-Sufu confirm,SufuKO cytotox,Wnt3a counter
Cc1c(C)c2ccc(OC(C)C(=O)NCCCN3CCOCC3)c(C)c2oc1=O (centres undefined),n,n,n,n,n,n,x,x,x
CC1CCCN(C(=O)COC(=O)C2=COCCO2)C1 (centres undefined),x,n,x,n,n,n,x,x,x
O=C(NCCCO)/C(=C\c1ccco1)NC(=O)c1ccco1,n,n,n,n,n,n,x,x,x
CC(=O)Nc1cccc(C(=O)Nc2cccc3ncccc23)c1,n,n,n,n,86,n,n,n,n
c1ccc(-c2c[n+]3c(n2-c2ccccc2)SCC3)cc1,n,n,n,n,59,n,58,n,n
COc1ccc(-n2nc(C(=O)NCC(=O)Nc3cccc(NC(C)=O)c3)c3ccccc3c2=O)cc1,n,n,n,n,n,n,x,x,x
O=C(Nc1ccccc1Cl)C1CCCN(S(=O)(=O)c2cccc3cccnc23)C1 (centres undefined),n,n,n,n,75.6,n,n,n,n
N/C(=N\OC(=O)N1c2ccccc2Sc2ccccc21)c1ccccc1,n,n,n,n,n,n,x,x,x
Cc1ccc(/C(O)=C2\C(=O)C(=O)N(CC(C)O)C2c2ccccn2)cc1 (centres undefined),n,n,n,n,n,n,x,x,x
O=C(Nc1ccc(C(F)(F)F)cc1)C1CCN(S(=O)(=O)c2ccc(N3CCCC3=O)cc2)CC1,n,n,n,n,77.1,n,79.0,n,n
COc1ccc(S(=O)(=O)N2CCOCC2)cc1NC(=O)COc1ccc(C)cc1,x,n,x,n,n,n,x,x,x
COC(=O)c1c(-n2cnnn2)sc(C)c1C,n,n,n,n,n,n,n,n,n
O=C(CN1CCSCC1)c1c[nH]c2ccccc12,n,n,n,n,99,n,n,n,n
CCOc1cccc(C(=O)Nc2cccc(C(C)=O)c2)c1,n,n,n,n,n,n,x,x,x
Cc1ccc(-c2c[n+](Cc3ccc(Cl)c(Cl)c3)c3n2CCC3)cc1,n,n,n,n,84.6,n,79.7,26.4,n
CC[N+](C)(C)CC/C=C1/c2ccccc2Sc2ccc(Cl)cc21,n,n,n,n,n,n,x,x,x
COc1ccc(-c2c(NC(C)=O)n(C)c3ccccc3c2=O)cc1,n,n,n,n,99.6,n,n,n,n
Cn1cnnc1SCc1ccc(C(=O)N=Nc2c(O)n(Cc3ccc(Cl)cc3)c3ccccc23)cc1,n,n,n,n,n,n,n,n,n
CC1CCCCN1C(=O)COC(=O)/C=C/c1ccc2ccccc2n1 (centres undefined),n,n,n,n,n,n,x,x,x
CCc1nc(Nc2ccccc2F)c2oc3ccccc3c2n1,n,n,n,n,n,n,x,x,x
COc1cccc(N(C(=O)c2snc(C(N)=O)c2N)C(C(=O)NCC2CCCO2)c2cccs2)c1 (centres undefined),n,n,n,n,n,n,x,x,x
CCOC(=O)C(=CNc1ccc(N2CCCCC2)c(S(=O)(=O)Nc2ccccc2OC)c1)C(=O)OCC,x,x,x,x,n,x,x,x,x
CC(NC(=O)c1ccc(Br)s1)c1ccncc1 (centres undefined),n,n,n,n,n,n,x,x,x
Cc1ccc(S(=O)(=O)/N=c2\ccc(Cl)cn2C(F)F)cc1,n,n,n,n,n,n,x,x,x
CSCCC(NC(=O)c1cccc(S(=O)(=O)N2CCOCC2)c1)C(=O)Nc1ccc(F)cc1 (centres undefined),n,n,n,n,67.8,n,n,n,n
O=C(CN1C(=O)/C(=C/c2cccc(Br)c2)SC1=S)NC1=NCCS1,n,n,n,n,n,n,x,x,x
Cc1ccc2nc(Cl)c(C3CC(c4cccs4)=NN3C(=O)CCC(=O)O)cc2c1 (centres undefined),n,n,n,n,n,n,x,x,x
O=C(Nc1ccncc1)c1cccc(S(=O)(=O)N2CCc3ccccc32)c1,x,n,n,n,56,n,55,n,40
Cc1cc(C(=O)COC(=O)c2cccc(O)c2)c(C)n1C1CC1,x,n,x,n,99,n,n,33,64
